Assay outcomes deposited in PubChem by National Center for Advancing Translational Sciences (NCATS).
In the library only some 19% were active in any assay of this set; here they are far more common.
SW480 rerep: A quantitative high throughput screen for small molecules that induce DNA re-replication in SW480 colon adenocarcinoma cells | SW480 DNA re-replication, Hoechst DNA content imaging, 48 h | Potency, µM (doses to about 46.1 µM), for inactives: top-dose re-replication activation, hits mostly activators | 1.8% of 340,000 active; note: potency is the fitted concentration of half-maximal effect; % of control where 0% means no effect; nearly all actives have a fitted effect of over 55% in size
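Compounds, transferred as 23 nL by pin tool, were incubated with cells for 48 hr; DNA content per nucleus was then quantified by Hoechst staining and fluorescence plate imaging.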
TDP1 cell CPT: qHTS for Inhibitors of human tyrosyl-DNA phosphodiesterase 1 (TDP1): qHTS in cells in presence of CPT; chicken DT40 Tdp1-/-;hTDP1 cells + 20 nM CPT, ATP luminescence, 48 h; Potency, µM (series often up to 46.2 µM), inactives show at the top dose activity change, negative = growth inhibition, usual class: inhibitors; 12% of 420,000 active; note: potency is the fitted concentration of half-maximal effect; % is set by controls: 0 for no effect and ±100 for the full control effect; nearly all actives have a fitted effect of over 55% in size
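Chicken DT40 Tdp1-/- cells complemented with human TDP1, 400 cells/well, exposed to compounds plus 20 nM camptothecin for at least 48 h at 37 C; viability read as ATP content by CellTiter-Glo luminescence.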
IL1B secr inh: qHTS for Inhibitors of Inflammasome Signaling: IL-1-beta AlphaLISA Primary Screen | THP-1 LPS/ATP IL-1B secretion, AlphaLISA, 16 h; stronger effect = lower value | activity change, % at 57.5 µM | 4.7% of 360,000 active; in the data active = activity change below about -50%; inconclusive = mostly about -30% to -49%; note: % is set by controls: 0 for no effect and ±100 for the full control effect
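THP-1 cells pretreated 1 hr with compounds (up to 57.5 uM final), then stimulated with LPS (250 ng/mL final) plus ATP (1.25 mM final); secreted IL-1B measured by AlphaLISA after 16 hr, decreased signal indicating inhibition.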
MCF10A rerep: A quantitative high throughput screen for small molecules that induce DNA re-replication in MCF 10a normal breast cells. MCF 10A DNA re-replication, Hoechst nuclear intensity, 48 h. Potency, µM (titrated, usually from 46.1 µM), for inactives: top-dose activity, positive = re-replication, usual class: activators. 2.9% of 350,000 active; note: potency is the fitted concentration of half-maximal effect; % of control where 0% means no effect; nearly all actives have a fitted effect of over 50% in size
DT40 TDP1 no CPT: qHTS for Inhibitors of human tyrosyl-DNA phosphodiesterase 1 (TDP1): qHTS in cells in absence of CPT. DT40 Tdp1-/- hTDP1 cells, no CPT, ATP luminescence, 48 h. Potency, µM (top dose mostly 46.2 µM), inactives show at the top dose activity change, negative = growth inhibition, most hits filed as inhibitors. 15% of 420,000 active; note: potency is the fitted concentration of half-maximal effect; % is set by controls: 0 for no effect and ±100 for the full control effect; nearly all actives have a fitted effect of over 55% in size
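Chicken DT40 Tdp1-/- cells complemented with human TDP1, screened without camptothecin (DMSO vehicle only), 400 cells/well. Compounds pin-transferred, cells incubated at 37 °C for at least 48 hr. Growth read as ATP-dependent luminescence (CellTiter-Glo, 30 min at RT).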
BCR signal inh: qHTS Assay to Find Inhibitors of Chronic Active B-Cell Receptor Signaling; ABC-DLBCL IkBa-CBG/CBR reporter, luminescence ratio, 4 h; Potency, µM (series often up to 46.1 µM), for the others: at the top dose activity change, negative = inhibition, usual class: inhibitors; 0.05% of 340,000 active; AID 493014, 2011; active = well fitted inhibition curve with a large enough effect in the signal ratio, with a control signal flat, not every such curve was filed as active; inconclusive = small, poorly fitted or top-dose-only effect, or effect the other way, or a change in a side signal; the % refers to the signal ratio;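 note: potency is the fitted concentration of half-maximal effect; plate controls were basal doxycycline-induced cells for no effect and cells given 10 µM MG132 for full effect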
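Concentration-response series (up to 46 uM) were applied to TMD8 dual-reporter cells for 4 h at 37C with doxycycline. Green/red ratio, after filter-overlap correction, defined %Activity; red signal alone was normalised to basal cells and zero luminescence.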
* hit, by the source's call; i = inactive; ? = inconclusive; . = no result shown; [ ] = dose if it differs, or a comment. Unless noted, calls come from the whole dose curve; as a rule, active = well fitted curve in the direction sought with a large enough effect; inconclusive = small, poorly fitted or top-dose-only effect, or another doubt; inactive = no such curve, though single readings can be large; an effect the other way counts as inactive or inconclusive.

SMILES	SW480 rerep	TDP1 cell CPT	IL1B secr inh	MCF10A rerep	DT40 TDP1 no CPT	BCR signal inh
N=c1oc2cc(O)ccc2cc1C(=O)Nc1nc2ccccc2s1	2.91µM*	4.7%	30.3	8.2µM*	-28.2%	?
COc1ccc(/C=N/NC(=O)c2ccc(NC(=O)c3cccc([N+](=O)[O-])c3)cc2)c(OC)c1	1.8%	-25.7%	15.8	-1.5%	?	-19.6%
COc1ccc(N(CC(=O)N2CCN(c3ccc(F)cc3)CC2)S(=O)(=O)c2c(C)noc2C)cc1	-5.9%	25.9µM*	-1.0	2.6%	?	5.7%
COc1cc(OC)cc(-c2c(-c3cccs3)c3cc(-c4ccc(N(C)C)nc4)ccc3n2C)c1	11.7%	23.1µM*	33.6	9.0%	20.6µM*	-0.7%
O=C(NN1CCCCCC1)c1ccccc1F	7.5%	-7.4%	-1.9	-3.0%	-0.8%	.
Cc1cccc(N(C)c2cc(C)nc3nc(C)nn23)c1	-1.8%	16.4µM*	74.5	11.9%	?	-20.0%
O=C(OCc1cn([C@@H]2C[C@H](c3ccccc3)N(C(=O)C3CCCCC3)C[C@H]2O)nn1)c1ccccc1	.	-16.2%	-1.3	.	?	.
Cc1cccn2c(=O)c3cc(C(=O)NCCN4CCOCC4)c(=N)n(CCc4ccccc4)c3nc12	2.59µM*	?	-63.4*	2.59µM*	23.1µM*	4.7%
O=C(CSc1nn(-c2ccc(F)cc2)c(=S)s1)N1CCN(C(=O)c2ccco2)CC1	?	-26.4%	-79.1*	?	-17.1%	0.2%
CS(=O)(=O)N1CCN(c2ccc(C(=O)NC34CC5CC(CC(C5)C3)C4)cc2[N+](=O)[O-])CC1	-3.6%	14.6µM*	25.6	-1.2%	9.2µM*	2.4%
CO/N=C(/C(=O)N[C@@H]1C(=O)N2C(C(=O)O)=CCS[C@H]12)c1csc(N)n1	-0.1%	.	.	1.4%	.	.
COc1ccc2c(c1)c(C(=O)OCCN(C)C)c(C)n2C	-2.7%	-13.6%	-69.3*	?	?	?
N#C/C(=C(/O)c1ccc([N+](=O)[O-])cc1)c1nc2ccccc2[nH]1	10.2%	-8.8%	-6.3	-1.1%	?	?
O=C1C=C(c2cccc3c2Oc2ccccc2S3)C[C@@H](c2ccc(Cl)cc2)C1	8.6%	?	-0.7	-13.5%	?	-3.4%
O=C(NCc1ccccc1Cl)C(=O)NCC1OCCCN1S(=O)(=O)c1cccs1 (centres undefined)	?	4.0%	i	?	-12.4%	-18.2%
COc1ccc2c3c(c(=O)oc2c1)C1O[C@](c2ccsc2)(Cc2cc(C#N)ccc21)O3	.	.	.	.	.	27.9%[9.22 µM]
COc1cc(NC(=O)CN2C(=O)C(c3ccccc3)=NC2(C)C)cc(OC)c1	11.9%	2.9%	8.8	-5.3%	2.2%	-15.5%
CN(C)CCNc1oc(-c2ccccc2Cl)nc1S(=O)(=O)c1ccccc1	?	-16.5%	0.0	14.5%	-12.5%	1.1%
CC(c1ccccc1)n1c(SCC(=O)Nc2ccccc2)n[nH]c1=O (centres undefined)	-4.3%	3.3%	30.6	-1.2%	-13.3%	1.6%
Cc1nnsc1S(=O)c1ccc(Cl)cc1 (centres undefined)	?	?	-28.7	1.8%	?	-2.1%
CCc1nnc(NC(=O)[C@@H](NC(=O)c2cc(OC)cc(OC)c2)C(C)C)s1	-0.3%	-6.5%	14.6	6.7%	0.5%	-13.2%
Cc1ccc(C)c(NC(=O)C2CCCC2)c1	-3.5%	4.8%	-14.0	0.5%	-2.5%	.
Cc1cc(C(=S)N2CCOCC2)c(C)n1-c1ccc(Cl)cc1	16.4%	20.6µM*	-18.3	?	20.6µM*	?
COc1ccc(Nc2cc(C)nc3ccc(C)cc23)cc1	.	?	-21.3	.	16.4µM*	.
Cc1ccc(CCNC(=O)Cn2nc(-c3ccc(C)cc3)ccc2=O)cc1	.	?	.	.	?	-1.5%
O=C1COc2ccc(-c3cc(-c4ccc(F)cc4)c4c(n3)-c3ccccc3OC4)cc2N1	.	6.51µM*	.	.	5.8µM*	.
